Records with an inconclusive call do not appear. Where a call stands in place of a potency, no number is given. Unmarked numbers belong to inactive results. Calls of active or inactive are those of the source. Calls come from the whole dose curve; as a rule, active = well fitted cell-killing curve with a large enough effect in the repeat runs; inconclusive = weak or mixed curves, or effect the other way; inactive = flat fitted curve, though single readings scatter.
assay: qHTS assay to identify small molecule agonists of the estrogen receptor beta (ER-beta) signaling pathway - cell viability counter screen (AID 1259380); settings: ER-beta-bla HEK293T viability, CellTiter-Glo luminescence, 16 h; series mostly up to 92.4 µM; note: nearly all actives have a fitted effect of over 30% in size
Text: National Center for Advancing Translational Sciences [NCATS]
NIH Chemical Genomics Center [NCGC]
U.S. Environmental Protection Agency [EPA]
National Institutes of Environmental Health Sciences [NIEHS]
National Toxicology Program [NTP]
U.S. Food and Drug Administration [FDA]
Estrogen receptor (ER), a nuclear hormone receptor, plays an important role in development, metabolic homeostasis and reproduction. Two subtypes of ER, ER-alpha and ER-beta, have similar expression patterns with some uniqueness in both types. Endocrine disrupting chemicals (EDCs) and their interactions with steroid hormone receptors like ER causes disruption of normal endocrine function. To identify the compounds that activate ER signaling, an ER beta-UAS-bla GripTite cell line (Life Technologies, Madison, WI, USA) containing a beta-lactamase reporter gene under the control of an UAS response element was used to screen Tox21 10K compound library. The cytotoxicity of the Tox21 compound library against the ER-beta-bla cell line was tested in parallel by measuring the cell viability using CellTiter-Glo assay in the same wells.
Tox21 Assay Protocol Summary:
ER-beta-UAS-bla HEK293T cells were dispensed at 2,000 cells/5 uL of assay medium containing 2% charcoal stripped FBS per well into black wall/clear-bottom 1536-well plates using a Multidrop Combi (ThermoFisher Scientific, Waltham, MA) dispenser. After the assay plates were incubated at a 37C and 5% CO2 for 6 hr, 23 nL of compounds dissolved in DMSO, positive controls or DMSO only was transferred to the assay plate by a Pintool station (Kalypsys, San Diego, CA). The plates were incubated at 37C and 5% CO2 for 16 hr. Then 1 uL of LiveBLAzerTM B/G FRET substrate was added using a BioRAPTR FRD (Flying Reagent Dispenser, Aurora Discovery, San Diego, CA) and then the plates were incubated at room temperature for 2 hours, and fluorescence intensity was measured by an Envision plate reader (PerkinElmer, Shelton, CT). For cell viability readout that measures cytotoxicity, 4 uL/well of CellTiter-Glo reagent was added into the assay plates using a FRD. After 30 min incubation at room temperature, the luminescence intensity in the plates was measured using a ViewLux (PerkinElmer) plate reader.

Structure (SMILES) | Potency | activity change, negative = cytotoxicity
Nc1nc2c(ncn2COC(CO)CO)c(=O)[nH]1 | inactive | –
NC(CSCC(=O)O)C(=O)O (stereo not given) | inactive | –
c1ccc([C@H]2CN3CCSC3=N2)cc1 | inactive | –
Cc1cc2c(cc1S(N)(=O)=O)S(=O)(=O)CCC2 | inactive | –
CC(C(=O)O)c1ccc(CC2CCCC2=O)cc1 (stereo not given) | inactive | –
CC(=O)Nc1ccc(S(N)(=O)=O)cc1 | inactive | –
O=C(O)CNC(=O)c1ccc([N+](=O)[O-])cc1 | inactive | –
NC(=O)COCCN1CCN(C(c2ccccc2)c2ccc(Cl)cc2)CC1 (stereo not given) | inactive | –
C/C=C(\C)C#N | inactive | –
O=C1CC2CC1C1CCCC21 (stereo not given) | inactive | –
CCn1nc(C(=O)O)c(=O)c2cc3c(cc21)OCO3 | inactive | –
CCCCNC(=O)NCCCC | inactive | –
O=c1n(CCO)c(=O)n(CCO)c(=O)n1CCO | inactive | –
CCOC(=O)C(=O)OCC | inactive | –
N[C@H]1CN(c2c(F)cc3c(=O)c(C(=O)O)cn(C4C[C@H]4F)c3c2Cl)CC12CC2 (stereo not given in full) | inactive | –
CCC=O | inactive | –
O=Cc1cccc([N+](=O)[O-])c1 | inactive | –
O=c1[nH]c(=O)n([C@H]2C[C@H](O)[C@@H](CO)O2)cc1I | inactive | –
NS(=O)(=O)c1cc2c(cc1Cl)NC(C1CC3C=CC1C3)NS2(=O)=O (stereo not given) | inactive | –
Cc1ccc(=O)n(-c2ccccc2)c1 | inactive | –

Structure (SMILES) | Potency | activity change, negative = cytotoxicity
CCC(C)C1CCCCC1=O (stereo not given) | inactive | –
CC1=CC(C)C(C=O)CC1 (stereo not given) | inactive | –
O=C1OC(=O)C2CCCCC12 (stereo not given) | inactive | –
COC(=O)CCSCCC(=O)OC | inactive | –
C=COCC1CCC(CO)CC1 (stereo not given) | inactive | –
COc1ccc(CCN(C)CCCC(C#N)(c2cc(OC)c(OC)c(OC)c2)C(C)C)cc1OC (stereo not given) | inactive | –
O=[N+]([O-])c1ccc(F)cc1F | inactive | –
COc1cc(C(=O)N2CCCCCCC2)cc(OC)c1OC | inactive | –
N=c1nc(N2CCCCC2)cc(N)n1O | inactive | –
C[C@H]1C[C@@H](O)CC(C)(C)C1 | inactive | –
Cc1[nH]c(=O)c(C#N)cc1-c1ccc2nccn2c1 | inactive | –
COCCCOCCCOC | inactive | –
CC(=O)Nc1c(I)cc(I)c(C(=O)O)c1I | inactive | –
CCOC(=O)CCC(C)=O | inactive | –
O=C1NC(=O)[C@@]2(CCOc3ccc(F)cc32)N1 | inactive | –
Cc1nc2c([nH]1)c(=O)n(C)c(=O)n2Cc1ccco1 | inactive | –
CCc1cccc2c(CCO)c[nH]c12 | inactive | –
N[C@H](C(=O)O)c1ccc(O)cc1 | – | 9.39% [at 19 µM]
NCCc1cnc[nH]1 | inactive | –
NS(=O)(=O)c1cc(C(=O)O)cc(N2CCCC2)c1Oc1ccccc1 | inactive | –
